Screens from PubChem.
SARS PLpro yeast: SARS-CoV PLP inhibition in yeast; S. cerevisiae expressing SARS-CoV PLpro, growth rescue; Potency, µM (titrated, usually from 32.9 µM), usual class: activators; 330,000 compounds, 0.19% hits; AID 485353; calls by dose curve; further: nearly all actives have a fitted effect of over 55% in size
LASV entry inh: blocks Lassa virus binding to or entry into cells | Lassa virus pseudotype entry inhibition, cell reporter | 300,000 compounds, 1.2% hits | Potency, µM (doses to about 37.9 µM), hits mostly inhibitors; calls by dose curve; tested in HEK293 cells; further: nearly all actives have a fitted effect of over 50% in size
Marburg entry inh: inhibitors of Marburg virus binding or cell entry. Potency, µM (highest dose often 37.8 µM), most hits filed as inhibitors. 300,000 compounds, 1.8% hits. Marburg virus pseudotyped entry inhibition, cell reporter; calls by dose curve; tested in HEK293 cells
HCV inh: HCV inhibition; Huh7.5.1 HCVcc-Cre infection, luciferase reporter, 44 h; Potency, µM (titrated, usually from 41.8 µM), usual class: inhibitors; 340,000 compounds, 3.4% hits; AID 651820; active means well fitted inhibition curve with a large enough effect; inconclusive means small, poorly fitted or top-dose-only effect, or another doubt; inactive means no such curve, though single readings can be large or run the other way
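Seed cells (1,000/well) for 4 h; treat with compound and infect with HCVcc-Cre, moi about 0.5. Incubate 44 h, then detect luciferase activity.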
FMDV inh: foot and mouth disease virus antiviral activity | FMDV antiviral cell-based qHTS | Potency, µM (top dose mostly 57.9 µM), hits mostly inhibitors | 410,000 compounds, 1.2% hits; calls by dose curve; tested in HEK293T cells; further: read-out not given here; nearly all actives have a fitted effect of over 45% in size
HCMV inh: blocks human cytomegalovirus replication. HFF cells, HCMV-luciferase reporter, 72 h; hits give low values. activity change, negative = inhibition, % at 57.5 µM. 410,000 compounds, 4.5% hits. AID 1259415; in the data active means activity change below about -60%; inconclusive means no clear call, values can overlap the other calls; inactive means above about -39%
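Human foreskin fibroblasts infected with luciferase-reporter HCMV at MOI 1 PFU/cell, compounds at two doses. Luciferase measured 72 h post infection; normalized to buffer-only basal and Salinomycin (10uM) controls.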
Each line names hits and unclear results; the compound was inactive in the other large screens; ! = repeats disagree. An excerpt weighted towards active compounds, which were near 8% of everything screened.

CC1(C)CC(C(=O)N2CCOc3ccc(CN4CCN(Cc5ccccn5)CC4)cc3C2)CCO1 (stereo not given)	none (no result: SARS PLpro yeast, LASV entry inh, Marburg entry inh, HCV inh, HCMV inh)
COc1cccc(NC(=O)CCCCCN2C(=O)[C@@H]3Cc4ccccc4CN3C2=O)c1	HCV inh inconclusive, FMDV inh inconclusive (no result: LASV entry inh, Marburg entry inh)
COc1cccc(NC(=S)N(CCCN2CCOCC2)Cc2cn(C)c3ccccc23)c1	LASV entry inh inconclusive, Marburg entry inh inconclusive, HCV inh inconclusive, HCMV inh -78
Cc1ccc(Sc2c([N+](=O)[O-])c(=O)n(C)c3ccccc23)cc1	HCV inh inconclusive, FMDV inh 22µM (no result: LASV entry inh, Marburg entry inh)
CC1CCc2c(sc(NC(=O)c3ccco3)c2C(=O)O)C1 (stereo not given)	LASV entry inh inconclusive, Marburg entry inh 3.5µM, HCV inh inconclusive
CCc1cccc(CC)c1NC(=O)CCS(=O)(=O)c1ccc(Br)cc1	none (no result: SARS PLpro yeast, Marburg entry inh, HCV inh)
CC(=O)C1=CCC(c2ccccc2)N(S(=O)(=O)c2cccc(C)c2)C1 (stereo not given)	none (no result: SARS PLpro yeast, LASV entry inh, Marburg entry inh, HCV inh)
O=C(Nc1cccnc1)c1ccc(N2CCCC2)c([N+](=O)[O-])c1	HCV inh 11µM
CCCNC(=O)C1(C)CCN1C(=O)c1ccc(C(C)(C)C)cc1 (stereo not given)	none (no result: SARS PLpro yeast, LASV entry inh, Marburg entry inh, HCV inh)
CCOC(=O)c1noc2ncnc(Nc3cccc(C(F)(F)F)c3)c12	none (no result: SARS PLpro yeast, Marburg entry inh, HCV inh)
CC(=O)c1ccc(NS(=O)(=O)c2ccc(C)cc2)cc1	none
Cc1ccccc1N(CC(=O)NC1CCCC1)C(=O)c1oc(C(C)(C)C)cc1C	LASV entry inh inconclusive, Marburg entry inh inconclusive, HCV inh inconclusive (no result: FMDV inh, HCMV inh)
COc1cc(C2C(C(=O)Nc3ccc(C)cc3C)=C(C)Nc3nc(SCc4ccccc4)nn32)cc(OC)c1OC (stereo not given)	HCMV inh -74 (no result: SARS PLpro yeast, HCV inh)
CC12CC[C@H]3[C@@H](CCC4(O)C[C@H](O)CCC34/C=N/NC(=O)c3ccc(O)cc3)C1(O)CCC2C1=CC(=O)OC1 (stereo not given in full)	none (no result: LASV entry inh, Marburg entry inh)
CCOC(=O)c1sc(NC(=O)c2cccc(S(=O)(=O)N3c4ccccc4CC3C)c2)cc1C (stereo not given)	LASV entry inh inconclusive, Marburg entry inh inconclusive, HCV inh 3.98µM
CS(=O)(=O)c1ccc(C(=O)Nc2nc(-c3ccco3)c(-c3ccco3)s2)cc1	HCV inh inconclusive, FMDV inh inconclusive
Cc1ccc(S(=O)(=O)N2CCOC23CCN(S(=O)(=O)c2c(C)cc(C)cc2C)CC3)cc1	LASV entry inh inconclusive, Marburg entry inh inconclusive, HCV inh inconclusive, HCMV inh -98
c1ccc(-c2nnc(-c3ccccn3)s2)nc1	LASV entry inh inconclusive, Marburg entry inh 1.12µM
CC(=O)Nc1ccc(NC(=O)c2c(C)noc2C)cc1	none (no result: LASV entry inh, Marburg entry inh)
COc1ccccc1N1CCN(C(=O)c2noc(C)c2[N+](=O)[O-])CC1	none (no result: LASV entry inh, Marburg entry inh)
CCCn1c(=O)[nH]c(=O)c2c1nc(-c1ccccc1)n2CCN1CCOCC1	HCV inh inconclusive
CN1CCN(c2cc(-c3ccccc3C(F)(F)F)ncn2)CC1	none (no result: SARS PLpro yeast, LASV entry inh, Marburg entry inh, HCV inh, HCMV inh)
CC1(C)CC(=O)N(c2ccc(Cl)c(Cl)c2)C(=O)C1	none
COc1ccc(C(=O)NCCONC(=O)c2ccc(OC)cc2)cc1	none
Cc1cccc(OCC(=O)N(Cc2ccc(C(C)(C)C)cc2)Cc2ccco2)c1	LASV entry inh inconclusive, HCMV inh -82 (no result: SARS PLpro yeast, HCV inh)
O=C(CSc1nc2ccccc2c(=O)n1-c1ccccc1)N/N=C/C=C/c1ccccc1[N+](=O)[O-]	HCV inh inconclusive (no result: LASV entry inh, Marburg entry inh)
CCOc1ccc(NS(=O)(=O)c2ccc(NC(=S)NC(=O)C(C)C)cc2)cc1	LASV entry inh inconclusive
O=C(Nc1ccc2ccccc2c1)c1onc2c1CCCC2	LASV entry inh 5.6µM, HCV inh inconclusive
O=C(NC(=S)Nc1ccc(N2CCN(C(=O)c3ccccc3)CC2)cc1)c1cccs1	LASV entry inh inconclusive, Marburg entry inh inconclusive, HCV inh 32µM, FMDV inh inconclusive, HCMV inh -64
CCN(c1ccccc1)S(=O)(=O)c1cc(C(=O)Nc2ccc(Br)cc2)ccc1F	LASV entry inh 11.6µM, Marburg entry inh inconclusive, HCV inh 2.82µM!, FMDV inh 17.8µM, HCMV inh -89.4
Cn1ccc2cc(-c3ccc4ncnc(NCc5cccs5)c4c3)ccc21	FMDV inh inconclusive, HCMV inh -71.9 (no result: LASV entry inh, Marburg entry inh, HCV inh)
Cc1nc2c(c(=O)c3ccccc3n2C)c(=O)n1C1CCCC1	none (no result: SARS PLpro yeast, LASV entry inh, Marburg entry inh, HCV inh, FMDV inh)
COc1cccc(NC(=S)N(CCCN2CCC(C)CC2)Cc2cccs2)c1	Marburg entry inh inconclusive, HCV inh inconclusive
COc1ccc(CN2CCC3(CCC(CNC(=O)c4ccnn4C)O3)CC2)c(C)c1C (stereo not given)	none (no result: SARS PLpro yeast, LASV entry inh, Marburg entry inh, HCV inh, HCMV inh)
Cn1cc(C(=O)NCc2ccccc2)c(=O)c2cc(S(=O)(=O)N3CCCCCC3)ccc21	none (no result: SARS PLpro yeast, Marburg entry inh, HCV inh)
CSCC(C)N1CCC(n2nccc2NC(=O)CCCc2ccccc2)CC1 (stereo not given)	HCMV inh active (no result: LASV entry inh, Marburg entry inh)
CCOC(=O)c1c(NC(=O)C(C)N2CCN(C(=O)c3ccco3)CC2)sc2c1CCCC2 (stereo not given)	LASV entry inh 11µM, Marburg entry inh inconclusive, HCV inh 10µM, FMDV inh inconclusive
COc1ccc(NC(=O)COc2cc(O)c3c(c2)OC(C)(C)CC3=O)cc1	HCV inh 2.82µM (no result: LASV entry inh, Marburg entry inh)
Cc1onc(C(=O)N2CCN(C(c3ccccc3)c3ccccc3)CC2)c1[N+](=O)[O-]	HCV inh inconclusive, FMDV inh inconclusive, HCMV inh -103
CN(Cc1ccccc1)C(=O)c1ccc(NC(=O)Cc2ccc(NC(=O)C3CCCN(S(=O)(=O)c4cccc([N+](=O)[O-])c4)C3)cc2)cc1 (stereo not given)	HCV inh 12.6µM (no result: SARS PLpro yeast, LASV entry inh, Marburg entry inh)
CN(C)CC/C=C1/c2cc(F)ccc2Sc2ccc(Cl)cc21	LASV entry inh inconclusive, Marburg entry inh inconclusive, HCV inh inconclusive (no result: SARS PLpro yeast)
CCN(CC)C(=O)N1CCC2CCCCC2C1CN1C(=O)C2=C(CCCC2)C1=O (stereo not given)	none (no result: SARS PLpro yeast, LASV entry inh, HCV inh, FMDV inh, HCMV inh)
COC(=O)c1sccc1S(=O)(=O)N(CC(=O)NCc1ccccc1)c1ccc(C)c(C)c1	LASV entry inh inconclusive (no result: SARS PLpro yeast, Marburg entry inh, HCV inh)
CC1=C(C(=O)Nc2ccccc2C)C(c2cccs2)n2nc(SCc3ccccc3)nc2N1 (stereo not given)	LASV entry inh inconclusive, Marburg entry inh inconclusive, HCMV inh -65 (no result: SARS PLpro yeast, HCV inh)
O=C(Nc1ccon1)c1ccc(Cl)c(S(=O)(=O)N2CCCCC2)c1	none (no result: HCMV inh)
CC(=O)Oc1ccc(-c2ccc(C(=O)Nc3cccc(S(=O)(=O)N4CCOCC4)c3)cc2)cc1	LASV entry inh inconclusive, Marburg entry inh inconclusive, HCV inh inconclusive, FMDV inh inconclusive, HCMV inh -98
Cc1nn(CC(O)CN2c3ccccc3Sc3ccccc32)c(C)c1Br (stereo not given)	LASV entry inh inconclusive, Marburg entry inh 11µM, HCV inh inconclusive, FMDV inh inconclusive
N#Cc1cccc(N=Cc2c(O)ccc3ccccc23)c1	HCMV inh -61
O=C(C1CCN(S(=O)(=O)c2ccc(Br)s2)CC1)N1CCN(c2cccc(C(F)(F)F)c2)CC1	LASV entry inh 8.91µM, Marburg entry inh inconclusive, FMDV inh inconclusive, HCMV inh inconclusive (no result: SARS PLpro yeast, HCV inh)
Cc1ccc(S(=O)(=O)N(CC(=O)NCC2CCCO2)Cc2cccc(C)c2)cc1 (stereo not given)	none
COc1ccc(CNC(=O)C2CCN(C(=O)c3ccc(-c4ccccc4)cc3)CC2)cc1	LASV entry inh 2.5µM, Marburg entry inh inconclusive, FMDV inh inconclusive
O=C(NC(=S)Nc1ccccc1N1CCOCC1)c1cccs1	Marburg entry inh inconclusive, FMDV inh inconclusive, HCMV inh -72
